Screening results (PubChem BioAssay)
Compounds with a hit are over-represented: about 2.3% of the library has one in this group of screens.
proKLK7 act: activators of human kallikrein-7 zymogen; P49862; activation, % at 7 µM; purified proKLK7, EDANS-DABCYL substrate fluorescence; 100% is mature enzyme control, 0% vehicle; 0.9% of 370,000 active;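 active = activation above the mean of all tested compounds plus 3 SD, computed per campaign excluding outliers beyond control limits, cut at about 13% in these data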
Target sequence (P49862 whole entry, looked up): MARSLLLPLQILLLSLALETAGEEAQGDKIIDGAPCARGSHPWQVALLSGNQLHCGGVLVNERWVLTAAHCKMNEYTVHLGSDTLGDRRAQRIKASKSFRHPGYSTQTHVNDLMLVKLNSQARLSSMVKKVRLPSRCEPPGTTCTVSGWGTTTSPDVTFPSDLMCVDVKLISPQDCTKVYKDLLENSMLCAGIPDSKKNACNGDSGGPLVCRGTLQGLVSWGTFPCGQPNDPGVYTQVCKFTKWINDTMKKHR
ADAM10 inh: inhibitors of human ADAM10 | AID 720582 | 0.62% of 370,000 active | inhibition, % at 7 µM | recombinant ADAM10, EDANS/DABCYL FRET peptide cleavage, 3 h;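 active = inhibition above a per-campaign cutoff equal to the mean of compounds falling between control-based bounds plus 3 SD, cut at about 20% in these data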;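 also: 0% = DMSO wells while the 100% control is not disclosed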
ADAM17 inh: ADAM17 inhibition, QFRET primary screen | recombinant ADAM17, EDANS/DABCYL FRET peptide cleavage | P78536 | inhibition, % at 6.95 µM | 0.83% of 370,000 active | AID 720648;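 active = inhibition above the mean of compounds lying between control limits plus 3 SD, set per campaign, cut at about 8.5% in these data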;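 also: 0% = DMSO-only wells as the low control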
V-ATPase pHluor: yeast V-ATPase proton transport regulation by pHLuorin; S. cerevisiae, pHLuorin cytosolic pH fluorescence; response, % at 10 µM; 0.37% of 350,000 active; AID 504577; in the data active = response mostly above about 7.3%, no sharp cut-off; inactive = mostly below about 5.4%; also: actives read high
ADAM10 counter: inhibits human ADAM10 in ADAM17 exosite counter-screen | recombinant ADAM10, EDANS/DABCYL FRET peptide cleavage, 3 h | shares compounds with ADAM17 inh | inhibition, % at 6.95 µM | 47% of 2,900 active;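 active = mean inhibition over the triplicate runs exceeds the activity threshold set in the earlier primary screen, cut at about 20% in these data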;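 also: 0% = DMSO wells and 100% = marimastat wells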
ADAM17 confirm: confirmation of inhibitors of human ADAM17; inhibition, % at 6.95 µM; shares compounds with ADAM17 inh; recombinant ADAM17, EDANS/DABCYL QFRET peptide cleavage; AID 743257; 65% of 2,900 active;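 active = mean inhibition across replicates above the hit cutoff set in the primary screen, cut at about 8.5% in these data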;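 also: 0% = DMSO wells and 100% = marimastat wells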
* marks the source's active call; other numbers are inactive results; . = no result shown.

SMILES | proKLK7 act | ADAM10 inh | ADAM17 inh | V-ATPase pHluor | ADAM10 counter | ADAM17 confirm
CCOc1ccc(-n2c(SCC(=O)Nc3ccc(S(=O)(=O)Nc4nccs4)cc3)nnc2-c2ccncc2)cc1 | 0 | 2 | 2 | . | . | .
O=C1C=C(/C=C/c2ccccc2)C[C@@H](c2ccc(F)cc2)C1 | 0 | 9 | 5 | 0 | . | .
Cc1cc(Cl)ccc1OCc1n[nH]c(=S)n1C1CCCCC1 | 0 | 9 | 9.3* | 0 | 30* | 11*
Cc1ccc(Nc2nc(Nc3ccc(C)cc3)nc(SC3=NCCS3)n2)cc1 | 0 | 15 | 9.8* | -1 | 20* | 12*
Nc1c(C(=O)NCCN2CCOCC2)c2nc3ccccc3nc2n1-c1ccc2c(c1)OCO2 | 0 | -34 | -10 | -2 | . | .
O=C(C1CCC1)N1CCc2cc(S(=O)(=O)N3CCN(c4ccccc4F)CC3)ccc21 | 0 | -6 | -1 | . | . | .
CCn1cc(CNC(=O)c2cccc([N+](=O)[O-])c2)c(C)n1 | -1 | -8 | -2 | 0 | . | .
Cc1nn(-c2ccccc2)c2sc(C(=O)NCC3CCCO3)cc12 (stereo not given) | 1 | -102 | -26 | . | . | .
COC(=O)[C@]12C[C@H](CC(=O)N3CCOCC3)C(=O)N(Cc3ccc(Cl)cc3Cl)C1=C[C@H](C(C)(C)C)O[C@@H]2C | 0 | 5 | 2 | . | . | .
NC(=O)[C@H]1CC2(CC(c3cccc(NC(=O)COc4ccc(Cl)cc4)c3)=NO2)CN1C(=O)c1ccccc1C(=O)c1ccccc1 (stereo not given in full) | 1 | 13 | 8.7* | 14 | 24* | 15*
CC(=Nc1ccc(Cl)cc1N)c1c(O)cc(C)oc1=O | -1 | -18 | -3 | . | . | .
NS(=O)(=O)c1ccc(NC(=O)N[C@@H](Cc2ccccc2)C(=O)O)cc1 | 0 | 0 | 9.8* | 0 | 11 | 8
O=C(NC(=S)Nc1ccc(Cc2ccncc2)cc1)c1ccccc1F | 0 | 9 | 12* | -2 | 2 | 2
O=C(NCc1ccco1)c1ccc(S(=O)(=O)N2CCCc3ccccc32)cc1 | 2 | 15 | 10* | -2 | 11 | 3
O=C(N[C@@H](Cc1cccnc1)C(=O)N1CCC[C@H]1C(=O)NC1CCCC1)c1ccccc1 | 0 | -7 | -7 | . | . | .
CC1C(=O)N(Cc2cn(CCC3OCCO3)nn2)CCS(=O)(=O)N1Cc1ccc(-c2ccc(Cl)cc2)cc1 (stereo not given) | 1 | 15 | 8.6* | -1 | 13 | 5
CCOC(=O)C1=C(C(=O)OCC)C2N(Cc3ccc(Br)cc3)c3ccccc3[C@@]23C[C@@H](C(=O)OC)N(S(=O)(=O)c2cccs2)C3=N1 (stereo not given in full) | 0 | 3 | 0 | . | . | .
Nc1nc(N)c(Br)c(Nc2ccc(Cl)c(Cl)c2)n1 | 0 | 10 | 10* | 0 | 7 | 6
Fc1ccc(CNc2nc(-c3ccccc3)nc3ccccc23)cc1 | -1 | 10 | 5 | 0 | . | .
Cc1ccc(NC(=O)COc2ccc(Br)cc2CO)cc1 | 0 | 9 | 9.3* | 0 | -6 | 0
COc1ccc(C2c3c(-c4ccccc4O)n[nH]c3C(=O)N2CCc2ccc(OC)c(OC)c2)cc1 (stereo not given) | 0 | 24* | 12* | 3 | 23* | 15*
C=CCN1C(=O)[C@H](CC(=O)NCCCCc2ccccc2)[C@@]2(C(=O)OCC)CCCC=C12 | 1 | -1 | -3 | . | . | .
O=C(c1ccc(CS(=O)Cc2ccccc2Cl)o1)N1CCN(c2ccccn2)CC1 (stereo not given) | 0 | -1 | 12* | -1 | -5 | 1
COc1c(C(CC(C)C)OC(C)=O)ccc2c1C(=O)OCc1cc(C)cc(O)c1O2 (stereo not given) | 1 | 19 | 12* | -1 | 27* | 16*
CCCC1CCC2(CCCN2CCOC(=O)Nc2ccccc2OC)CC1 (stereo not given) | . | 0 | -1 | . | . | .
SMILES | proKLK7 act | ADAM10 inh | ADAM17 inh | V-ATPase pHluor | ADAM10 counter | ADAM17 confirm
CC1CC(=O)C2=C(C1)Nc1ncnn1C2c1ccccc1 (stereo not given) | 0 | -2 | -1 | 4 | . | .
O=C(CNC(=O)c1ccccc1F)N/N=C/c1cc(Br)ccc1OCc1ccccc1 | 0 | 19 | 8.8* | 3 | 32* | 15*
Cc1ccc(S(=O)(=O)N2C[C@H]3C(=O)C[C@@H](c4ccccc4F)N(S(=O)(=O)c4ccc(C)cc4)[C@H]3C[C@H]2c2ccccc2)cc1 | 0 | -1 | 10* | . | 14 | 6
COc1cccc(C(=O)Nc2ccc(Cl)c(C(F)(F)F)c2)c1 | 0 | 18 | 11* | -3 | 8 | 4
O=S1(=O)N[C@@H](Cc2ccccc2)COc2cccc(N3CCCC3)c21 | -1 | -3 | 2 | . | . | .
O=C(Nc1ccn(Cc2ccccc2F)n1)c1ccc(COc2ccccc2Cl)cc1 | 1 | 19 | 13* | 3 | 31* | 18*
COC(=O)[C@]12C[C@H](CC(=O)N3CCCC3)C(=O)N(CCc3ccc(OC)c(OC)c3)C1=C[C@H](COCc1ccccc1)O[C@@H]2C | 1 | -4 | -4 | . | . | .
COc1cc(C2c3c(-c4ccccc4O)n[nH]c3C(=O)N2Cc2ccco2)cc(OC)c1OC (stereo not given) | 0 | 11 | 2 | 0 | . | .
COc1ccc(NC(C)C(=O)N/N=C/c2ccccc2OCc2ccc(Br)cc2)cc1 (stereo not given) | 1 | 19 | 14* | -7 | 14 | 20*
c1ccc(-c2nnc(-c3c[nH]c4ccccc34)nc2-c2ccccc2)cc1 | -1 | 16 | 8.7* | -4 | 14 | 8.8*
CN(C)c1ccc(S(=O)(=O)NCC(=O)OCC(=O)Nc2cc(Cl)cc(Cl)c2)cc1[N+](=O)[O-] | 0 | 20 | 9.9* | -1 | 42* | 23*
COc1ccc(-c2n[nH]c(=S)n2-c2cc(OC)ccc2OC)cc1 | 0 | 0 | -1 | -2 | . | .
O=C(COc1ncnc2ccccc12)N1CCN(c2ccccc2)CC1 | 0 | -3 | -3 | 2 | . | .
CC1(C)CC(=O)c2sc(NS(=O)(=O)c3ccc([N+](=O)[O-])cc3)nc2C1 | 0 | 8 | 16* | 1 | 22* | 8
COC(=O)[C@]12C[C@H](CC(=O)N3CCN(C(=O)C4CC4)CC3)C(=O)N(Cc3ccccc3)C1=C[C@H](C1CCCC1)O[C@@H]2C | 0 | 3 | -2 | . | . | .
CN(CC(=O)NCC(=O)Nc1ccc(F)cc1)CC(=O)Nc1ccc(Cl)c(C(F)(F)F)c1 | 0 | -17 | -1 | -4 | . | .
CC(C)COc1cccc(C(=O)Nc2cc(S(=O)(=O)N3CCOCC3)ccc2N2CCCC2)c1 | 0 | -6 | 11* | -1 | 21* | 11*
O=C(CN1C(=O)NC2(CCCCCCC2)C1=O)Nc1cccc(Br)c1 | 0 | 9 | 9.4* | 1 | 20* | 12*
COc1cc(C2CC=C(C(=O)O)C(c3ccccc3F)N2S(=O)(=O)c2ccc(C)cc2)cc(OC)c1OC (stereo not given) | -1 | 2 | 0 | . | . | .
Cc1ccc(S(=O)(=O)NCCC(=O)Nc2ccc(Cl)c(Cl)c2)cc1 | 0 | 18 | 9.2* | 3 | 25* | 15*
O=C(NC1CCCC1)[C@@H]1CCCN1C(=O)[C@@H](NS(=O)(=O)c1ccc(F)cc1F)c1ccccc1 | 0 | -12 | -4 | . | . | .
Clc1ccc(-n2ncc3c(NCc4cccs4)ncnc32)cc1 | 0 | 2 | -4 | 1 | . | .
